# According to PubChem BioAssay (NCI):
# About 79,000 compounds went through this panel and 15% of them were active in at least one assay; those are over-represented in the sample as a whole. A number with no mark means an inactive call. The source made the active and inactive calls. No stated cut-off is given here; in the data, active means growth inhibition above about 70%; inactive means the rest.
# Legend:
# [1] = NCI Yeast Anticancer Drug Screen. Data for the rad52 strain (AID 147);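 further: 0% = growth of vehicle-treated control cultures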; settings: S. cerevisiae rad52 mutant growth inhibition, active compounds read high
# In short: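 Compounds are applied to a genetically defined yeast strain lacking normal DNA damage repair, and inhibition of growth is expressed relative to cultures given vehicle only.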
# [2] = NCI Yeast Anticancer Drug Screen. Data for the wt1 strain (AID 149);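 further: 0% = growth of vehicle-treated wt1 cultures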; settings: S. cerevisiae wt1 strain (SPY 50644) growth inhibition, active compounds read high
# In short: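 wt1 yeast, compound-treated; % growth inhibition vs vehicle control.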
# [3] = NCI Yeast Anticancer Drug Screen. Data for the rad50EPP+ strain (AID 151);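 further: 0% = growth of vehicle-treated control cultures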; settings: S. cerevisiae rad50 mutant strain, active compounds read high
# In short: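 Compounds were applied to the rad50EPP+ yeast strain, which bears a defined DNA repair alteration, and growth inhibition was determined relative to vehicle-treated cultures.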
# [4] = NCI Yeast Anticancer Drug Screen. Data for the mgt1 strain (AID 153); settings: S. cerevisiae mgt1 mutant growth inhibition, active compounds read high
# In short: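 Strain: mgt1 yeast, one of a set carrying defined DNA damage repair or cell cycle control alterations. Compound-treated growth compared with vehicle.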
# [5] = NCI Yeast Anticancer Drug Screen. Data for the rad50 strain (AID 155);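 further: 0% = growth of vehicle-only cultures of the same strain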; settings: S. cerevisiae rad50 strain growth inhibition, active compounds read high
# In short: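 Genetically altered yeast (DNA repair pathway); compound treatment; growth inhibition vs vehicle ctrl.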
# [6] = NCI Yeast Anticancer Drug Screen. Data for the mec2-1 strain (AID 157); settings: S. cerevisiae mec2-1 strain, active compounds read high
# In short: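 Strain: mec2-1 (DNA repair/cell cycle alteration). Compound exposure, then growth measured; inhibition expressed relative to vehicle.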
# [7] = NCI Yeast Anticancer Drug Screen. Data for the sgs1 mgt1 strain (AID 161);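 further: 0% = growth of cultures given vehicle only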; settings: S. cerevisiae sgs1 mgt1 strain, active compounds read high
# In short: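 Read-out: growth inhibition vs vehicle controls. Cells: mutant yeast strain deficient in DNA damage repair.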
# [8] = NCI Yeast Anticancer Drug Screen. Data for the CLN2oe strain (AID 163);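 further: 0% = growth of vehicle-only control cultures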; settings: S. cerevisiae CLN2oe strain, active compounds read high
# In short: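 Growth of a genetically modified yeast strain is measured after compound exposure and compared with cultures given vehicle alone.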
# [9] = NCI Yeast Anticancer Drug Screen. Data for the bub3 strain (AID 167); settings: S. cerevisiae bub3 mutant strain, active compounds read high
# In short: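 Yeast carrying a defined mutation is treated with each compound, and growth is compared with that of vehicle-exposed cells to give inhibition.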
# [10] = NCI Yeast Anticancer Drug Screen. Data for the wt2 strain (AID 169);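 further: 0% = growth of vehicle-treated yeast cultures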; settings: S. cerevisiae wt2 strain growth inhibition, active compounds read high
# In short: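 This strain belongs to a panel of yeast strains with defined genetic alterations in DNA damage repair or cell cycle control. Compounds are applied, and growth inhibition is measured against vehicle-treated cultures.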
# [11] = NCI Yeast Anticancer Drug Screen. Data for the mlh1 strain (AID 171);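 further: 0% = growth of vehicle-treated control cultures of the same strain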; settings: S. cerevisiae mlh1 strain growth inhibition, active compounds read high
# In short: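 Growth of the mutant yeast strain after compound exposure, expressed as inhibition relative to vehicle-only controls.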
# [12] = NCI Yeast Anticancer Drug Screen. Data for the sgs1 strain (AID 173);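 further: 0% = growth of vehicle-only control cultures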; settings: S. cerevisiae sgs1 mutant, active compounds read high
# In short: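 Growth of a yeast strain bearing a defined genetic alteration is measured after compound treatment. Inhibition is expressed relative to vehicle-only controls.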
# [13] = NCI Yeast Anticancer Drug Screen. Data for the mlh1 rad18 strain (AID 175); settings: S. cerevisiae mlh1 rad18 strain growth inhibition, active compounds read high
# In short: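 Read-out is yeast growth inhibition, calculated against vehicle-only controls. The compound was applied to a strain engineered with DNA damage repair alterations.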
# [14] = NCI Yeast Anticancer Drug Screen. Data for the rad18 strain (AID 177); settings: S. cerevisiae rad18 mutant growth inhibition, active compounds read high
# In short: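 Growth of the mutant yeast strain after compound exposure, normalised to vehicle-only cultures.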
# [15] = at 5.0 µM (retest, dose inferred, filed as 0.5)
# [16] = at 50.0 µM (retest, dose inferred, filed as 5.0)
structure (smiles),measurement,setting,value
O=CC1(F)CC1(c1ccccc1)c1ccccc1 (stereo not given),growth inhibition,[1]; at 1.2 µM,-2%
same,growth inhibition,[1]; at 3.7 µM,-4%
same,growth inhibition,[1]; at 11.0 µM,-2%
same,growth inhibition,[1]; at 33.0 µM,1%
same,growth inhibition,[1]; at 100.0 µM,81% (active)
same,growth inhibition,[2]; at 1.2 µM,-1%
same,growth inhibition,[2]; at 3.7 µM,-1%
same,growth inhibition,[2]; at 11.0 µM,-4%
same,growth inhibition,[2]; at 33.0 µM,-1%
same,growth inhibition,[2]; at 100.0 µM,73% (active)
same,growth inhibition,[3]; at 1.2 µM,-1%
same,growth inhibition,[3]; at 3.7 µM,0%
same,growth inhibition,[3]; at 11.0 µM,5%
same,growth inhibition,[3]; at 33.0 µM,10%
same,growth inhibition,[3]; at 100.0 µM,17%
same,growth inhibition,[4]; at 1.2 µM,-2%
same,growth inhibition,[4]; at 3.7 µM,-7%
same,growth inhibition,[4]; at 11.0 µM,-2%
same,growth inhibition,[4]; at 33.0 µM,0%
same,growth inhibition,[4]; at 100.0 µM,87% (active)
same,growth inhibition,[5]; at 1.2 µM,0%
same,growth inhibition,[5]; at 3.7 µM,-46%
same,growth inhibition,[5]; [15],-3%
same,growth inhibition,[5]; at 11.0 µM,18%
same,growth inhibition,[5]; at 33.0 µM,5%
same,growth inhibition,[5]; [16],17%
same,growth inhibition,[5]; at 50.0 µM,27.8%
same,growth inhibition,[5]; at 100.0 µM,94% (active)
same,growth inhibition,[6]; at 1.2 µM,-3%
same,growth inhibition,[6]; at 3.7 µM,-3%
same,growth inhibition,[6]; [15],6%
same,growth inhibition,[6]; at 11.0 µM,-2%
same,growth inhibition,[6]; at 33.0 µM,4%
same,growth inhibition,[6]; [16],21%
same,growth inhibition,[6]; at 50.0 µM,21%
same,growth inhibition,[6]; at 100.0 µM,87% (active)
same,growth inhibition,[7]; [15],-2%
same,growth inhibition,[7]; [16],53%
same,growth inhibition,[7]; at 50.0 µM,55.6%
same,growth inhibition,[8]; at 1.2 µM,-2%
same,growth inhibition,[8]; at 3.7 µM,1%
same,growth inhibition,[8]; at 11.0 µM,2%
same,growth inhibition,[8]; at 33.0 µM,1%
same,growth inhibition,[8]; at 100.0 µM,25%
same,growth inhibition,[9]; at 1.2 µM,-2%
same,growth inhibition,[9]; at 3.7 µM,-4%
same,growth inhibition,[9]; [15],-3%
same,growth inhibition,[9]; at 11.0 µM,-6%
same,growth inhibition,[9]; at 33.0 µM,-4%
same,growth inhibition,[9]; [16],11%
same,growth inhibition,[9]; at 50.0 µM,5.65%
same,growth inhibition,[9]; at 100.0 µM,89% (active)
same,growth inhibition,[10]; at 1.2 µM,-1%
same,growth inhibition,[10]; at 3.7 µM,6%
same,growth inhibition,[10]; at 11.0 µM,-2%
same,growth inhibition,[10]; at 33.0 µM,2%
same,growth inhibition,[10]; at 100.0 µM,98% (active)
same,growth inhibition,[11]; at 1.2 µM,-2%
same,growth inhibition,[11]; at 3.7 µM,-3%
same,growth inhibition,[11]; at 11.0 µM,-3%
same,growth inhibition,[11]; at 33.0 µM,2%
same,growth inhibition,[11]; at 100.0 µM,94% (active)
same,growth inhibition,[12]; at 1.2 µM,-2%
same,growth inhibition,[12]; at 3.7 µM,-1%
same,growth inhibition,[12]; at 11.0 µM,3%
same,growth inhibition,[12]; at 33.0 µM,22%
same,growth inhibition,[12]; at 100.0 µM,98% (active)
same,growth inhibition,[13]; [15],-1%
same,growth inhibition,[13]; [16],14%
same,growth inhibition,[13]; at 50.0 µM,14.2%
same,growth inhibition,[14]; at 1.2 µM,-6%
same,growth inhibition,[14]; at 3.7 µM,2%
same,growth inhibition,[14]; at 11.0 µM,3%
same,growth inhibition,[14]; at 33.0 µM,13%
same,growth inhibition,[14]; at 100.0 µM,94% (active)
